From PubChem BioAssay (EPA / NIEHS)
Records with an inconclusive call do not appear. Calls of active or inactive are those of the source. How the source made its calls, unless noted: active means hit-call score of the fitted dose curve at least 0.9, where 1 is the maximum; inactive means score below 0.9.

Experiments:
[1] = APR_HepG2_CellCycleArrest_24hr: Apredica 24-hour HepG2 Assay for Cell Cycle Arrest (AID 2282905); conditions: imaging, actives raise or lower the signal;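 further: cell cycle arrest scored as ratio of 2N to 4N nuclear DNA content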
How it was run: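 Compounds at 0.39–200 uM (0.5% DMSO) for 24 h, then fixed and Hoechst 33342 stained. Cell-cycle analysis of nuclear DNA content by high-content imaging, fitted bidirectionally versus DMSO.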

[2] = APR_HepG2_NuclearSize_24hr: Apredica 24-hour HepG2 Assay for Nuclear Size (AID 2282907); conditions: high-content imaging, actives raise or lower the signal
How it was run: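 HepG2 cells exposed 24 h to compounds at 0.39–200 uM (0.5% DMSO), fixed, Hoechst 33342 stained and imaged at 20x; nuclear diameter measured by automated image analysis, fitted bidirectionally against DMSO controls.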

[3] = APR_HepG2_CellLoss_24hr: Apredica 24-hour HepG2 Assay for Cell Loss (AID 2282908); conditions: high-content imaging;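 on AC50: fit in both directions so a hit may be cell loss or gain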
How it was run: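 HepG2 cells exposed 24 hr to 0.39–200 uM compound in duplicate at 0.5% v/v final DMSO. Cells fixed in 3.7% formaldehyde and Hoechst 33342-stained. Cell number came from nuclear imaging at 20x. Bidirectional fit versus DMSO.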

[4] = APR_HepG2_MicrotubuleCSK_24hr: Apredica 24-hour HepG2 Assay for Microtubule CSK Stabilty (AID 2282909); conditions: HepG2 microtubule cytoskeleton imaging, actives raise or lower the signal
How it was run: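 HepG2 cells were treated 24 hr with compound at 0.39–200 uM in duplicate (0.5% DMSO final), then fixed and permeabilized. Alpha-tubulin immunofluorescence was imaged by high-content microscopy, with bidirectional fitting against DMSO and taxol as positive control.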

[5] = APR_HepG2_MitoticArrest_24hr: Apredica 24-hour HepG2 Assay for Mitotic Arrest (AID 2282910); conditions: high-content imaging, actives raise or lower the signal
How it was run: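 HepG2 human liver cells were exposed to compounds at 0.39–200 uM (10 concentrations, duplicate) in 0.5% v/v DMSO for 24 hr, then fixed and immunostained for phospho-histone H3 with Hoechst 33342. Mitotic arrest came from HCS fluorescent imaging, fitted bidirectionally against DMSO.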

[6] = APR_HepG2_MitoMembPot_24hr: Apredica 24-hour HepG2 Assay for Mitochondrial Membrane Potential (AID 2282911); conditions: imaging, actives raise or lower the signal
How it was run: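 Mitochondrial membrane potential imaged via MitoTracker Red CMXRos (250 nM, 30 min pre-fixation) in fixed HepG2 cells with Hoechst nuclear identification. Ten concentrations 0.39–200 uM, 24 h treatment, 0.5% DMSO; CCCP as positive control.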

[7] = APR_HepG2_MitoMass_24hr: Apredica 24-hour HepG2 Assay for Mitochondrial Mass (AID 2282912); conditions: high-content imaging, actives raise or lower the signal
How it was run: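 HepG2 cells exposed 24 hr to 0.39–200 uM compound, 0.5% v/v DMSO, in duplicate. Stained before fixation with 250 nM MitoTracker Red CMXRos for 30 min, then imaged at 20x with Hoechst nuclei. Fitted in both directions against DMSO.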

[8] = APR_HepG2_p53Act_24hr: Apredica 24-hour HepG2 Assay for p53 Activation (AID 2282913); conditions: high-content imaging, actives raise or lower the signal;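 further: p53 protein immunofluorescence averaged per cell in HepG2 with Hoechst nuclei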
How it was run: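 Fluorescence imaging of formaldehyde-fixed HepG2 cells labelled for p53 and with Hoechst, 24 h after dosing (0.39–200 uM, duplicate wells, 0.5% v/v DMSO). Signal fitted in both directions relative to DMSO.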

[9] = APR_HepG2_CellCycleArrest_72hr: Apredica 72-hour HepG2 Assay for Cell Cycle Arrest (AID 2282914); conditions: high-content imaging, actives raise or lower the signal
How it was run: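 Read-out: nuclear DNA content from Hoechst 33342 high-content imaging (20x, six fields/well) after 3.7% formaldehyde fixation, fitted bidirectionally against DMSO. Treatment was 72 h in HepG2, ten concentrations 0.39–200 uM, duplicate, 0.5% DMSO.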

[10] = APR_HepG2_CellLoss_72hr: Apredica 72-hour HepG2 Assay for Cell Loss (AID 2282915); conditions: high-content imaging
How it was run: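 HepG2 cells were exposed for 72 hr to compounds at 0.39–200 uM (ten concentrations, duplicate) in 0.5% v/v final DMSO. Nuclei were stained with Hoechst 33342 after 3.7% formaldehyde fixation, imaged at 20x, and counted; fits bidirectional versus DMSO.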

[11] = ACEA_ER_80hr: ACEA Biosciences xCELLigence Real-Time Cell Analysis on Estrogen Receptor Agonism for Proliferation (AID 2282667; active means hit-call score of the fitted dose curve at least 0.9, where 1 is the maximum); conditions: T47D proliferation, impedance (xCELLigence), 80 h
How it was run: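 Real-time impedance growth kinetics of human T-47D breast cells read 80 h after dosing, gain-of-signal fitted relative to DMSO. Compounds: 1:4 serial series, top final concentration 100 uM, n = 2.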

[12] = APR_HepG2_CellCycleArrest_1hr: Apredica 1-hour HepG2 Assay for Cell Cycle Arrest (AID 2282666); conditions: high-content imaging, actives raise or lower the signal
How it was run: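 HepG2 cells exposed for 1 h to 0.39–200 uM compound (0.5% DMSO). Fixed, Hoechst-stained nuclei imaged by ArrayScan; DNA content quantified by Cell Cycle analysis; bidirectional fit against DMSO.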

[13] = APR_HepG2_CellLoss_1hr: Apredica 1-hour HepG2 Assay for Cell Loss (AID 2282668); conditions: high-content imaging;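 further: curves fitted both ways against DMSO so gain or loss of cells counts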
How it was run: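 HepG2 cells were treated for 1 h with compound at 0.39–200 uM, in duplicate, in 0.5% DMSO. After formaldehyde fixation, Hoechst 33342-stained nuclei were imaged on an ArrayScan to count cells. Data were fitted bidirectionally versus DMSO.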

[14] = APR_HepG2_MicrotubuleCSK_1hr: Apredica 1-hour HepG2 Assay for Microtubule CSK Stabilty (AID 2282669); conditions: HepG2 microtubule cytoskeleton imaging, actives raise or lower the signal
How it was run: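 HepG2 cells exposed 1 h to 0.39–200 uM compound (0.5% DMSO, duplicates), then formaldehyde-fixed, permeabilized and immunostained for alpha-tubulin with Hoechst nuclei. Imaged by ArrayScan high-content analysis; bidirectional fit versus DMSO.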

[15] = APR_HepG2_NuclearSize_1hr: Apredica 1-hour HepG2 Assay for Nuclear Size (AID 2282670); conditions: high-content imaging, actives raise or lower the signal
How it was run: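 HepG2 cells dosed 1 hr with 0.39–200 uM compound (0.5% DMSO), formaldehyde-fixed, Hoechst 33342-stained and imaged at 20x; nuclear diameter from nuclear stain, fitted bidirectionally against DMSO.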

[16] = APR_HepG2_MitoticArrest_1hr: Apredica 1-hour HepG2 Assay for Mitotic Arrest (AID 2282672); conditions: high-content imaging, actives raise or lower the signal
How it was run: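 HepG2 cells exposed 1 hr to compounds at 0.39–200 uM (0.5% v/v DMSO final), then fixed in 3.7% formaldehyde and immunostained for phospho-histone H3 with Hoechst 33342. Mitotic arrest scored by automated fluorescence imaging, fitted bidirectionally versus DMSO.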

[17] = APR_HepG2_P-H2AX_1hr: Apredica 1-hour HepG2 Assay for H2AX Phosphorylation (AID 2282673); conditions: high-content imaging, actives raise or lower the signal
How it was run: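 HepG2 dosed 1 hr at 0.39-200 uM (0.5% DMSO final), duplicate. Fixed in 3.7% formaldehyde, Triton permeabilized, immunostained for phospho-histone H2A.x (1:200) with Hoechst 33342; ArrayScan 20x imaging, bidirectional fit vs DMSO.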

[18] = APR_HepG2_MitoMass_1hr: Apredica 1-hour HepG2 Assay for Mitochondrial Mass (AID 2282674); conditions: high-content imaging, actives raise or lower the signal
How it was run: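 HepG2 cells dosed 1 hr with 0.39-200 uM compound (0.5% DMSO), duplicate wells. Mitochondria stained with 250 nM MitoTracker Red CMXRos for 30 min before formaldehyde fixation, imaged at 20x by ArrayScan; bidirectional fit versus DMSO.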

[19] = APR_HepG2_MitoMembPot_1hr: Apredica 1-hour HepG2 Assay for Mitochondrial Membrane Potential (AID 2282675); conditions: imaging, actives raise or lower the signal
How it was run: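 HepG2 cells dosed 1 hour with 0.39–200 uM compound in duplicate, 0.5% DMSO final. MitoTracker Red CMXRos (250 nM, 30 min) loaded before formaldehyde fixation; fluorescence quantified by high-content imaging, bidirectional fitting versus DMSO.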

[20] = APR_HepG2_StressKinase_1hr: Apredica 1-hour HepG2 Assay for Stress Kinase (AID 2282906); conditions: HepG2 stress kinase (phospho-c-Jun) imaging, actives raise or lower the signal
How it was run: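 HepG2 cells dosed 0.39-200 uM (0.5% DMSO) for 1 h, then formaldehyde-fixed. Stress kinase read by phospho-c-Jun immunofluorescence using high-content imaging; bidirectional fit vs DMSO.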

Measured: AC50

O=C(O)C(F)(F)C(F)(F)C(F)(F)C(F)(F)C(F)(F)C(F)(F)C(F)(F)C(F)(F)F
active: [1] 105 µM | [3] 104 µM | [5] 139 µM | [7] 107 µM | [8] 114 µM | [10] 110 µM
inactive: [2] | [4] | [6] | [9]

O=C(NC(=O)c1c(F)cccc1F)Nc1cc(Cl)c(OC(F)(F)C(F)F)c(Cl)c1
inactive: [11] | [1] | [2] | [3] | [4] | [5] | [6] | [7] | [8] | [9] | [10]

Cc1cccc(C)c1N
inactive: [11] | [1] | [2] | [3] | [4] | [5] | [6] | [7] | [8] | [9] | [10]

CCOCCOC(C)=O
inactive: [11] | [1] | [2] | [3] | [4] | [5] | [6] | [7] | [8] | [9] | [10]

COc1ccc(O)c(C(C)(C)C)c1
inactive: [1] | [2] | [3] | [4] | [5] | [6] | [7] | [8] | [9] | [10]
active: [11] 1.95 µM

CCSC(=O)N(CC)C1CCCCC1
inactive: [12] | [13] | [14] | [15] | [16] | [17] | [18] | [19] | [1] | [20] | [2] | [3] | [4] | [5] | [6] | [7] | [9] | [10]

CN(C)CCO
inactive: [11] | [1] | [2] | [3] | [4] | [5] | [6] | [7] | [8] | [9] | [10]

CC(C)(c1ccccc1)c1ccc(O)cc1
active: [11] 483 nM [middle of 4 runs] | [3] 84.6 µM | [10] 63.3 µM
inactive: [1] | [2] | [4] | [5] | [6] | [7] | [8] | [9]

CCNc1nc(NC(C)C)nc(SC)n1
inactive: [12] | [13] | [14] | [15] | [16] | [17] | [18] | [19] | [1] | [20] | [2] | [3] | [4] | [5] | [6] | [7] | [9] | [10]

CCCN(CCC)N=O
inactive: [11] | [1] | [2] | [3] | [4] | [5] | [6] | [7] | [8] | [9] | [10]

CC1=C2C[C@H]3[C@@H](CC=C4C[C@@H](O)CC[C@@]43C)[C@@H]2CC[C@]12O[C@@H]1C[C@H](C)CN[C@H]1[C@H]2C
inactive: [11] | [1] | [2] | [4] | [6] | [8] | [9]
active: [3] 20.2 µM | [5] 23.8 µM | [7] 35.4 µM | [10] 25.3 µM

Cc1ccccc1O
inactive: [11] | [1] | [2] | [3] | [4] | [5] | [6] | [7] | [8] | [9] | [10]

CC(c1ccc(O)cc1)(c1ccc(O)cc1)c1ccc(O)cc1
active: [11] 1.54 µM | [3] 113 µM | [5] 107 µM | [6] 29.5 µM | [7] 109 µM | [8] 104 µM | [10] 115 µM
inactive: [1] | [2] | [4] | [9]

Cc1cc(O)ccc1Cl
inactive: [11] | [1] | [2] | [3] | [4] | [5] | [6] | [7] | [8] | [9] | [10]

Oc1ccc(Cl)cc1Cl
inactive: [1] | [2] | [3] | [4] | [5] | [6] | [7] | [8] | [9] | [10]

NS(=O)(=O)C(F)(F)C(F)(F)C(F)(F)C(F)(F)C(F)(F)C(F)(F)C(F)(F)C(F)(F)F
active: [1] 62.5 µM | [3] 93.4 µM | [6] 72.5 µM | [8] 101 µM | [9] 46.1 µM | [10] 63.4 µM
inactive: [2] | [4] | [5] | [7]

CC#Cc1cc(C)nc(Nc2ccccc2)n1
inactive: [11] | [1] | [2] | [3] | [4] | [5] | [6] | [7] | [8]
active: [9] 96.1 µM | [10] 69.8 µM

COS(=O)(=O)OC
inactive: [11] | [1] | [2] | [3] | [4] | [5] | [6] | [7] | [8] | [9] | [10]
